Test results as given in PubChem BioAssay (NCI).
About 83,000 compounds went through this panel and 20% of them were active in at least one assay; those are over-represented in the sample as a whole.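 Activity criterion: percent growth below 10, measured after cells in 96-well plates were exposed to a single compound concentration for 48 hours.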 Activity calls are given as the source filed them.

What was measured:
Experiment in all cases: NCI-60 one-dose screen, 48 h (100 = growth as untreated, 0 = no growth, -100 = all killed)
Conditions in all cases: 10 µM
SK-MEL-2 melanoma = tested on: SK-MEL-2 melanoma
EKVX NSCLC = tested on: EKVX NSCLC
SN12C renal = tested on: SN12C renal
UO-31 renal = tested on: UO-31 renal
TK-10 renal = tested on: TK-10 renal
ACHN renal = tested on: ACHN renal
CAKI-1 renal = tested on: CAKI-1 renal
A498 renal = tested on: A498 renal
CCRF-CEM leukemia = tested on: CCRF-CEM leukemia
MOLT-4 leukemia = tested on: MOLT-4 leukemia

Measured: growth

CCCn1c(=O)c2[nH]c(-c3ccc(OCc4nc5ccc(C#N)cc5[nH]4)cc3)nc2n(CCC)c1=O
inactive: SK-MEL-2 melanoma 96.8% | EKVX NSCLC 80.6% | SN12C renal 76.5% | UO-31 renal 67.8% | TK-10 renal 107% | ACHN renal 70.4% | CAKI-1 renal 89.6% | A498 renal 79.1% | CCRF-CEM leukemia 83.6% | MOLT-4 leukemia 75.6%

CCOC(=O)CNC(=O)CN(Cc1ccccc1)C(=O)[C@@]1(C)CCC[C@]2(C)[C@H]3C[C@H]4C(C(C)C)=C[C@]3(CC[C@H]21)[C@@H]1C(=O)OC(=O)[C@@H]14
inactive: SK-MEL-2 melanoma 82.3% | EKVX NSCLC 67.6% | SN12C renal 69% | UO-31 renal 65.5% | TK-10 renal 90.3% | ACHN renal 57% | CAKI-1 renal 88.3% | A498 renal 110% | CCRF-CEM leukemia 15.6% | MOLT-4 leukemia 27.8%

CC(=O)Nc1ccc(-c2cn(-c3cccc(C(=O)Nc4ccc(F)c(C(F)(F)F)c4)c3)nn2)cn1
inactive: SK-MEL-2 melanoma 88.9% | EKVX NSCLC 79.9% | SN12C renal 13.4% | UO-31 renal 123% | TK-10 renal 109% | ACHN renal 56.4% | CAKI-1 renal 74.1% | A498 renal 114% | CCRF-CEM leukemia 53.9% | MOLT-4 leukemia 36.9%

Cc1ccc(/C=C/C(=O)c2ccc(S(=O)(=O)NCCNc3nc(Nc4ccc(F)cc4)nc(N(C)C)n3)cc2)cc1
inactive: SK-MEL-2 melanoma 84.5% | EKVX NSCLC 30.7% | UO-31 renal 36.8% | TK-10 renal 100% | ACHN renal 11.9% | CAKI-1 renal 29.3% | A498 renal 37.3% | CCRF-CEM leukemia 17.6% | MOLT-4 leukemia 10.1%
active: SN12C renal -83.9%

CO[C@@H]1CSS[C@H]1Cn1nc(-c2ccc(Oc3ccccc3)cc2)c2c(N)ncnc21
inactive: SK-MEL-2 melanoma 64.7% | EKVX NSCLC 42.8% | SN12C renal 73.9% | UO-31 renal 27.2% | TK-10 renal 45.5% | ACHN renal 68.2% | CAKI-1 renal 47.6% | A498 renal 67% | CCRF-CEM leukemia 10.7% | MOLT-4 leukemia 14%

O=c1c2ccccc2nc(COc2ccccc2)n1/N=C/c1ccc(F)cc1
inactive: SK-MEL-2 melanoma 94.5% | EKVX NSCLC 92.1% | SN12C renal 86.5% | UO-31 renal 84.4% | TK-10 renal 105% | ACHN renal 91.1% | CAKI-1 renal 94.3% | A498 renal 106% | CCRF-CEM leukemia 86.2% | MOLT-4 leukemia 72.9%

CCOP(=O)(OCC)O[C@H]1CCC(=O)[C@@H]2[C@H]1[C@H]1C[C@@H]3[C@@]4(C)CCCC(C)(C(=O)OC)[C@@H]4CC[C@@]23C=C1C(C)C (stereo not given in full)
inactive: SK-MEL-2 melanoma 71.3% | EKVX NSCLC 41.5% | SN12C renal 65.4% | UO-31 renal 53.5% | TK-10 renal 83.2% | ACHN renal 65.2% | CAKI-1 renal 63.2% | A498 renal 91.1% | CCRF-CEM leukemia 55.1% | MOLT-4 leukemia 30%

COc1ccc2[nH]c(=O)c(CSc3ccc(Nc4nccc(-c5ccc(Cl)cc5)n4)cc3)cc2c1
inactive: SK-MEL-2 melanoma 94.3% | EKVX NSCLC 86.8% | SN12C renal 83.7% | UO-31 renal 85.5% | TK-10 renal 124% | ACHN renal 90.3% | CAKI-1 renal 76.3% | A498 renal 141% | CCRF-CEM leukemia 96.7% | MOLT-4 leukemia 84.4%

N#Cc1c(NC(=O)c2ccc(C(F)(F)F)cc2)sc2c1CCC(=O)C2
active: SK-MEL-2 melanoma -57.9% | EKVX NSCLC -42.6% | SN12C renal -31.9% | UO-31 renal -99.9% | TK-10 renal -53.7% | ACHN renal -100% | CAKI-1 renal -21.7% | A498 renal 2.58% | CCRF-CEM leukemia 7.92% | MOLT-4 leukemia 9.79%

CN1CCc2c(sc3ncnc(N/N=C/c4cn(-c5ccccc5)nc4-c4ccc(Cl)cc4)c23)C1
inactive: SK-MEL-2 melanoma 36.3% | EKVX NSCLC 19.8% | SN12C renal 24.9% | UO-31 renal 15.4% | TK-10 renal 49.9% | ACHN renal 21.7% | CAKI-1 renal 23.8% | A498 renal 94.1% | CCRF-CEM leukemia 11.4% | MOLT-4 leukemia 18.2%

O=C1CCC(N2Cc3cc(CC(=O)Nc4ccc(N5CCCCC5)cc4)ccc3C2=O)C(=O)N1 (stereo not given)
inactive: SK-MEL-2 melanoma 74.7% | EKVX NSCLC 83.4% | SN12C renal 46.7% | UO-31 renal 21% | TK-10 renal 67.5% | ACHN renal 92.4% | CAKI-1 renal 87.6% | A498 renal 12.7% | CCRF-CEM leukemia 16.9%
active: MOLT-4 leukemia -7.39%

Cc1ccc2nc(COc3ccc(C(=O)NNC(=S)NCCc4ccccc4)cc3)[nH]c2c1
inactive: SK-MEL-2 melanoma 81.7% | EKVX NSCLC 95% | SN12C renal 77.3% | UO-31 renal 84.3% | TK-10 renal 111% | ACHN renal 101% | CAKI-1 renal 96.2% | A498 renal 134% | CCRF-CEM leukemia 98.3% | MOLT-4 leukemia 96.1%
